# Bioassay records (PubChem BioAssay)
# The list is not random: actives were taken first. Their share in the collection is about 19%.
# DT40 TDP1 CPT = DT40-hTDP1 cell growth loss with CPT | chicken DT40 Tdp1-/-;hTDP1 cells + 20 nM CPT, ATP luminescence, 48 h | Potency, µM (doses to about 46.2 µM), inactives show top-dose activity change, negative = growth inhibition, most hits filed as inhibitors | hit rate 12% among 420,000; note: potency is the fitted concentration of half-maximal effect; % is set by controls: 0 for no effect and ±100 for the full control effect; nearly all actives have a fitted effect of over 55% in size
#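 Chicken DT40 Tdp1-/- cells complemented with human TDP1, 400 cells/well, exposed to compounds plus 20 nM camptothecin for at least 48 h at 37 C; viability read as ATP content by CellTiter-Glo luminescence.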
# IL1B secr inh = blocks inflammasome-driven IL-1 beta release. AID 743279. activity change, % at 57.5 µM. hit rate 4.7% among 360,000. THP-1 LPS/ATP IL-1B secretion, AlphaLISA, 16 h; hits give low values; in the data active = activity change below about -50%; inconclusive = mostly about -30% to -49%; note: % is set by controls: 0 for no effect and ±100 for the full control effect
#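 THP-1 cells pretreated 1 hr with compounds (up to 57.5 uM final), then stimulated with LPS (250 ng/mL final) plus ATP (1.25 mM final); secreted IL-1B measured by AlphaLISA after 16 hr, decreased signal indicating inhibition.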
# SW480 rerep = inducers of DNA re-replication in SW480 colon cancer cells; Potency, µM (doses to about 46.1 µM), without a hit: at the highest dose re-replication activation, usual class: activators; SW480 DNA re-replication, Hoechst DNA content imaging, 48 h; AID 624297; hit rate 1.8% among 340,000; note: potency is the fitted concentration of half-maximal effect; % of control where 0% means no effect; nearly all actives have a fitted effect of over 55% in size
#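 Cells (250 per well) received 23 nL compound or DMSO by pin tool and were kept 48 hr at 37 C, 5% CO2. Nuclei were then stained with Hoechst for 40 min and scanned for DNA content.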
# MCF10A rereplic = inducers of DNA re-replication in MCF 10A breast cells. hit rate 2.9% among 350,000. MCF 10A DNA re-replication, Hoechst nuclear intensity, 48 h. Potency, µM (series often up to 46.1 µM), inactives show at the top dose activity, positive = re-replication, most hits filed as activators; note: potency is the fitted concentration of half-maximal effect; % of control where 0% means no effect; nearly all actives have a fitted effect of over 50% in size
# DT40 TDP1 no CPT = qHTS for Inhibitors of human tyrosyl-DNA phosphodiesterase 1 (TDP1): qHTS in cells in absence of CPT; Potency, µM (highest dose often 46.2 µM), without a hit: at the top dose activity change, negative = growth inhibition, most hits filed as inhibitors; DT40 Tdp1-/- hTDP1 cells, no CPT, ATP luminescence, 48 h; hit rate 15% among 420,000; note: potency is the fitted concentration of half-maximal effect; % is set by controls: 0 for no effect and ±100 for the full control effect; nearly all actives have a fitted effect of over 55% in size
#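 Compound effects on proliferation are scored in DT40 Tdp1-/-;hTDP1 cells in the absence of CPT. ATP levels (CellTiter-Glo luminescence) are recorded after a ≥48 hr, 37 °C incubation.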
# Chronic BCR inh = inhibitors of chronic active B-cell receptor signaling. hit rate 0.05% among 340,000. Potency, µM (series often up to 46.1 µM), inactives show at the highest dose activity change, negative = inhibition, most hits filed as inhibitors. ABC-DLBCL IkBa-CBG/CBR reporter, luminescence ratio, 4 h; active = well fitted inhibition curve with a large enough effect in the signal ratio, with a control signal flat, not every such curve was filed as active; inconclusive = small, poorly fitted or top-dose-only effect, or effect the other way, or a change in a side signal; the % refers to the signal ratio;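 note: potency is the fitted concentration of half-maximal effect; plate controls were basal doxycycline-induced cells for no effect and cells given 10 µM MG132 for full effect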
#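 TMD8 human ABC-DLBCL cells with doxycycline-inducible IκBα–green luciferase fusion and unfused red luciferase, in 0.5% FBS medium; compounds up to 46 uM, 4 h at 37C. Green/red luminescence ratio, filter-overlap corrected, fitted to concentration-response curves.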
# Starred values were filed as active, the others as inactive; ? = inconclusive; · = no result shown; [ ] = dose if it differs, or a comment. Unless noted, calls come from the whole dose curve; as a rule, active = well fitted curve in the direction sought with a large enough effect; inconclusive = small, poorly fitted or top-dose-only effect, or another doubt; inactive = no such curve, though single readings can be large; an effect the other way counts as inactive or inconclusive.
SMILES,DT40 TDP1 CPT,IL1B secr inh,SW480 rerep,MCF10A rereplic,DT40 TDP1 no CPT,Chronic BCR inh
Cc1cc(F)ccc1N1CCC(N2CCN(CCC(C)C)C(CCO)C2)CC1 (centres undefined),?,-66*,25%,?,23µM*,?
CCOc1ccccc1N(CC(=O)Nc1ccccc1)S(=O)(=O)c1ccccc1,?,-1,-35%,6%,26µM*,11%
COc1cc(NC(=O)c2ccc(C)cc2C)ccc1NC(=O)c1cc2ccccc2o1,?,-7,?,9.2µM*,?,1%
CC(C)(C)C(=O)Nc1cc(S(=O)(=O)Nc2ccc(Cl)cc2)ccc1Cl,18µM*,11,-1%,?,23µM*,?
COc1ccc(C(=O)NC(=S)Nc2cccc3nc(C)ccc23)cc1OC,?,0,1%,?,21µM*,1%
COc1ccc(Cl)cc1NC(=O)CN(C)C(=O)/C=C/c1ccco1,-25%,3,7%,8%,-20%,-11%
CCNC(=O)C1(C)CCCN(Cc2ccc3ccccc3c2Br)C1 (centres undefined),?,?,·,·,18µM*,·
CC(=O)c1ccc(-c2ccc(C(=O)NC3CCCCCC3)o2)cc1,10%,7,-1%,-4%,-11%,?
COc1cc(OC)c(N(C)S(=O)(=O)c2cccc(C(=O)OCC(=O)N3CCOCC3)c2)cc1Cl,?,36,-2%,7%,?,-7%
N=c1oc2ccccc2cc1-c1nc(-c2ccccc2)cs1,?,-10,13µM*,10µM*,23µM*,4%
CCOc1cccc(-c2ccc3nncn3c2)c1,5%,7,·,·,-27%,·
COCCc1nc2ccc(C(=O)N(C)Cc3cccc(-n4nc(C)cc4C)c3)cc2o1,4%,0,-7%,-1%,-2%,-1%
CC(C)c1c(C(=O)N/N=C/c2ccoc2)nnn1-c1nonc1N,-5%,-1,0%,1%,-7%,11%
CN(C)C(=O)c1ccc(NC(=O)c2cccc(-n3cnnn3)c2)cc1,5%,4,·,·,-24%,·
COc1ccc(CN2CCC2(C)C(=O)Nc2cnc3ccccc3c2)c2ccccc12 (centres undefined),?,-20,·,·,?,·
CC(C)Cc1nnc(NC(=O)c2ccc(N3CCCC3=O)cc2)s1,?,-16,-2%,17%,?,-7%
CCC1=C(OC(=O)N(CC)CC)N2C(=O)OC(=NCC(=O)OC)[C@]2(Cc2ccccc2)[C@H]2C1=CC[C@H]1C(=O)N(C)C(=O)[C@H]12,-24%,12,1%,1%,-19%,9%
COC(=O)c1nnn(-c2nc(N3CCOCC3)nc(N3CCOCC3)n2)c1C,?,26,-2%,0%,?,-1%
CCN(CC)C(=O)C1=C(C)N(Cc2ccc(C(C)(C)C)cc2)C(=O)C(CC(=O)NC2CC2)C1 (centres undefined),-5%,13,·,·,-19%,·
COc1ccc(/C=N/NC(=O)C[n+]2ccccc2)c(OC)c1,-13%,8,-72%,1µM*,0%,0%
CCC(=O)N(CC)C1=C(O)c2ccccc2C(=O)C1=O,4.6µM*,0,?,?,8.2µM*,-8%
C=C(C)C1(O)OC(=O)C=C1OC (centres undefined),5.2µM*,-76*,?,?,16µM*,?
O=C1[C@H](Cc2ccccc2)NC/C=C\C[C@@H](c2ccc(Cl)cc2)N1Cc1ccccc1,13µM*,·,·,·,11µM*,·
Cc1nccn1C(c1ccccc1)c1ccccc1,?,20,-2%,?,?,·
O=C(NCc1ccc(F)cc1)c1c(O)nc2ccccn2c1=O,?,·,·,·,21µM*,·
SMILES,DT40 TDP1 CPT,IL1B secr inh,SW480 rerep,MCF10A rereplic,DT40 TDP1 no CPT,Chronic BCR inh
COc1ccc(CNC(=O)C2(CC3CC(c4ccccc4)=NO3)CCN(C(=O)Cc3ccc(F)cc3)CC2)cc1 (centres undefined),?,?,6%[9.22 µM],8%,?,·
COc1ccc(N2CC(C(=O)Nc3nc4ccc(S(C)(=O)=O)cc4s3)CC2=O)cc1 (centres undefined),7%,6,3%,?,?,-6%
CCCCNc1nc2c(-c3cccc(Br)c3)nnn2c2ccccc12,1%,·,·,·,-20%,·
CCN(CC)C(=O)C1=C(C)N(Cc2ccc(OC)cc2)C(=O)C(CC(=O)NC(c2ccccc2)c2ccccc2)C1 (centres undefined),-4%,?,·,·,?,·
O=C(Nc1ccc2ccccc2c1)N1CCCN(CCOc2ccccc2)CC1,4.6µM*,-3,-20%,9%,4.1µM*,1%
Cc1nc2cc(C(=O)O)ccc2n1-c1ccc(C(C)C)cc1,2%,·,·,·,-11%,·
COc1ccc2oc(C(=O)OCc3c(C)noc3C)c(C)c2c1,-18%,-107*,3%,7%,-23%,2%
Cc1ccc(-n2ncc3c(Nc4cccc(C)c4C)ncnc32)cc1,?,·,·,·,?,5%
COc1ccc(/C=C/C(O)=C2/C(=O)N(C)C3(C)CC2c2ccccc2O3)cc1 (centres undefined),23µM*,-91*,?,?,21µM*,0%
CCOc1ccccc1NC(=O)c1cnn2c(C(F)F)cc(-c3ccccc3)nc12,15µM*,·,·,·,23µM*,·
CC(C)NC(=O)[C@H]1N2C(=O)c3ccccc3C2SC1(C)C (some centres undefined),10%,16,-1%,8%,-2%,-2%
COc1ccccc1NC(=O)Cc1csc(NC(=S)Nc2ccccc2)n1,4.6µM*,-9,2.6µM*,?,6.5µM*,?
N#Cc1cccc(NC(=O)C2CCN(c3nc(-c4ccc(Cl)cc4)no3)CC2)c1,13µM*,·,·,·,16µM*,·
COc1cccc(CNC(=O)C2CCC(CNS(=O)(=O)c3ccc4c(c3)CCCC(=O)N4)CC2)c1 (centres undefined),-25%,·,·,·,-22%,·
CCCn1c(C)cc(/C=C(\C#N)C(=O)OCC(=O)Nc2ccc(OC)c(Cl)c2)c1C,-27%,4,7%,3%,12µM*,-2%
